High-throughput results as filed in PubChem.
This is a sample that favours compounds with a hit; in the whole collection about 4.1% have one here.
MEKK2wt PB1 HTS = raises or lowers MEK5 binding to wildtype human MEKK2 PB1 domain; bead flow cytometry, Alexa488-MEK5 binding to MEKK2 WT; actives lie on both sides; binding response (% of control), % at 10 µM; 290,000 tested, 1.1% active; AID 1531; in the data active = binding response below about 67% or above about 130%
MEKK2mut PB1 HTS = signal of MEK5 binding to mutant human MEKK2 PB1 domain; bead flow cytometry, Alexa488-MEK5 binding to MEKK2 mutant; percent response, % at 10 µM; AID 1530; 290,000 tested, 0.35% active; in the data active = percent response above about 24%, passing the limit was not always enough
Mot1-301 SUMO = blocks SUMOylation pathway, rescuing yeast Mot1-301 growth. 320,000 tested, 1% active. S. cerevisiae Mot1-301 growth rescue, ATP luminescence, 38.5C; percent above DMSO median, 100 means doubled. AID 2716. growth rescue, % at 18.8 µM;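 active = every valid replicate shows activation above 250% relative to neutral control wells; inactive = the rest, any valid replicate at or below 250%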;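 also: OY570 slx delta 5 strain wells were the positive control but not used for scaling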
MEKK3 PB1 HTS = modulators (inhibitors or enhancers) of MEK5 binding to human MEKK3 PB1 domain; Q99759; binding response (% of control), % at 10 µM; AID 1529; bead-based flow cytometry, Alexa488-MEK5 binding to MEKK3; actives lie on both sides; 0 = blocked by unlabeled MEK5, 100 = vehicle; 290,000 tested, 1.4% active;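 active = binding response more than 3 SD above or below the average of its plate-row segment, actives on both sides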;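 also: Alexa488 bead fluorescence after subtracting the streptavidin-only scavenger bead signal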
CHT inh = human CHT choline transport inhibition; Q9GZV3; B-score at 10 µM; CHT-expressing cells, membrane potential dye, choline response; active compounds read low; 310,000 tested, 0.86% active;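 active = B-score over 3 SD under the library average, and starting fluorescence ratio not unusually high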;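 also: choline stimulus applied at its EC90 after an EC20 pre-addition; B-score computed on integrated fluorescence ratio after choline addition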
Target sequence (Q9GZV3 whole entry, looked up): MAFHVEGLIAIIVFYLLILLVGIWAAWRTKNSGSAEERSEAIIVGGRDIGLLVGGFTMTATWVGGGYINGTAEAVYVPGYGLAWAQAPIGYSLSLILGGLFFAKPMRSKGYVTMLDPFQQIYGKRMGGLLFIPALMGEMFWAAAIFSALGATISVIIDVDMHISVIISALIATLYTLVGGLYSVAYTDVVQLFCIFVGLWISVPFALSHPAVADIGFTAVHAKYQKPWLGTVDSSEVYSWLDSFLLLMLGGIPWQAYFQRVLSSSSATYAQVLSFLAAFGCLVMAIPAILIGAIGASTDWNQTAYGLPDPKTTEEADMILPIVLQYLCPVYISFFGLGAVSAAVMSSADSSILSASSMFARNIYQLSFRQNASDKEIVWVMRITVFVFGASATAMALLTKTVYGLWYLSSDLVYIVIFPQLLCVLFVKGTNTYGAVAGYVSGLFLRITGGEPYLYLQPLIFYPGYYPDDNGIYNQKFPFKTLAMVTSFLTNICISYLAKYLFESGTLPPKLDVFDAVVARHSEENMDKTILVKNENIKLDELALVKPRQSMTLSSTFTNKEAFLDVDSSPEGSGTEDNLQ
CHT PAM = allosterically activates the human high affinity choline transporter; Q9GZV3; CHT-expressing cells, membrane potential dye, choline EC20; active compounds read high; LV-AA mutant CHT in HEK293 cells; B-score at 10 µM; 310,000 tested, 0.49% active;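 active = initial fluorescence not abnormally high and integrated response B-score, plate-corrected, over 3 SD above library mean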
MEKK2wt confirm = raises or lowers MEK5 binding to wildtype human MEKK2, retest; shares compounds with MEKK3 PB1 HTS; bead flow cytometry, Alexa488-MEK5 binding to MEKK2 WT; actives lie on both sides; binding response (% of control), % at 10 µM; 5,900 tested, 2.4% active; AID 1892; in the data active = binding response below about 16% or above about 210%; inactive = in between
MEKK2mut-MEK5 = signal of MEK5 binding to mutant human MEKK2, retest; shares compounds with MEKK3 PB1 HTS; bead flow cytometry, Alexa488-MEK5 binding to MEKK2 mutant; percent response, % at 10 µM; 5,900 tested, 2% active; AID 1893; in the data active = percent response mostly above about 71%, no sharp cut-off; inactive = mostly below about 38%;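 also: higher means compound restores mutant binding toward wildtype level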
MEKK3 confirm = MEKK3-MEK5 PB1 inhibition, single concentration confirmation | shares compounds with MEKK3 PB1 HTS | bead flow cytometry, Alexa488-MEK5 binding to MEKK3; active compounds read low | binding response (% of control), % at 10 µM | 5,900 tested, 1.8% active | AID 1894;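 active = binding response below 72% of control, or above a set upper limit, though filed actives all read lower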;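 also: 100% = DMSO only wells and 0% = binding blocked by excess unlabeled MEK5; lower values mean stronger disruption of MEK5 binding to MEKK3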
* marks the source's active call; other numbers are inactive results; i = inactive; nt = no result shown; [ ] = another dose, or the depositor's remark.

SMILES | MEKK2wt PB1 HTS | MEKK2mut PB1 HTS | Mot1-301 SUMO | MEKK3 PB1 HTS | CHT inh | CHT PAM | MEKK2wt confirm | MEKK2mut-MEK5 | MEKK3 confirm
Cc1ccc(C(=O)NCC(=O)NCCc2ccc(S(N)(=O)=O)cc2)s1 | 38*[inhibitor] | -31 | -15 | 34*[inhibitor] | i | i | 100 | 5 | 101
COc1cc2[nH]c(=O)n(CCC(=O)N3CCc4ccccc4C3)c(=O)c2cc1OC | 124 | 8 | -6 | 122* | i | i | 108 | 6 | 102
C=CCOc1c2ccc(C(=O)NCCc3ccc(C)cc3)cc2nn1C | 123 | 14 | 102 | 126* | i | i | 68 | -14 | 93
CCCCN(C(=O)c1ccc(-c2ccc(Cl)cc2)o1)c1c(N)n(CCC)c(=O)[nH]c1=O | nt | nt | 11 | nt | nt | nt | nt | nt | nt
COc1ccccc1NC(=O)Cc1noc(CSc2nnc(C)n2C)n1 | 98 | -47 | -1 | 92 | i | i | nt | nt | nt
O=C1CC2(CCCC2)C(=O)N1CN1CCN(S(=O)(=O)c2ccc(Cl)c(Cl)c2)CC1 | nt | nt | -7 | nt | nt | nt | nt | nt | nt
Cc1ccc(-c2cc(-c3ccc(C)cc3O)[nH]n2)cc1 | 108 | 5 | 17 | 106 | i | i | nt | nt | nt
O=C(CN1CCCC1)Nc1c(Cl)cccc1Cl | 110 | 7 | -2 | 106 | i | i | nt | nt | nt
CN(C)C(=O)C(CCN1CCC(O)(c2ccc(Cl)cc2)CC1)(c1ccccc1)c1ccccc1 | 150* | 12 | 47 | 116 | i | i | 123 | 7 | 103
C=CCc1c(C)nc2c(OC)cccc2c1Cl | 111 | -1 | 63 | 131* | i | i | 103 | -2 | 100
O=c1ccc(Cl)cn1Cc1ccccc1F | 91 | 7 | -25 | 127* | i | i | 95 | -2 | 95
Cc1[nH]c2ccccc2c1-c1nc(-c2ccc(Cl)cc2)nnc1-c1ccccc1 | 100 | -1 | 3 | 105 | i | i | nt | nt | nt
O=C1C=C(NCc2ccc(Cl)cc2)CC(c2ccco2)C1 (centres undefined) | 116 | 8 | -34 | 127* | i | i | 95 | -3 | 96
CC(C)N1CCC2(CC1)N=C(c1ccc3c(c1)OCO3)CC(c1cc(Cl)ccc1O)N2 (centres undefined) | 138* | 26* | 791 | 111 | -6.9* | i | 122 | 8 | 107
O=S1(=O)CCS(=O)(=O)C1c1ccccc1 | nt | nt | -10 | nt | i | i | nt | nt | nt
CC(=O)Nc1ccc(Nc2ncnc(N)c2[N+](=O)[O-])cc1 | 103 | 6 | -16 | 104 | i | i | nt | nt | nt
COc1ccccc1CNC(=O)CSc1nnc2ccc(-c3cccnc3)nn12 | 103 | 171* | -16 | 105 | i | i | 101 | -3 | 102
COc1cc(SC)ccc1C(=O)OCC(=O)NC1CCCCC1 | 95 | 4 | 2 | 108 | i | i | nt | nt | nt
Cc1ccc(Cn2cnc3ccccc32)cc1C | 98 | -1 | 1 | 74*[inhibitor] | i | i | 108 | 4 | 107
CCOc1ccc(CCNC(=O)COC(=O)Cn2cnc3ccccc3c2=O)cc1OCC | 91 | -6 | -12 | 84 | i | i | nt | nt | nt
COc1ccccc1C1CN=NC12CCCc1ccccc1C2=O (centres undefined) | 33*[inhibitor] | -13 | 17 | 24*[inhibitor] | i | i | 106 | 5 | 103
CCOC(=O)/C(C#N)=C/c1cc2ccc(C)cc2nc1Cl | 91 | -2 | 13 | 57*[inhibitor] | i | i | 100 | -6 | 99
O=C(NNC(=S)Nc1cccc(C(F)(F)F)c1)c1ccc(Cl)cc1Cl | 116 | 3 | -5 | 162* | i | i | 101 | -2 | 102
Cc1cc2cc(CNS(=O)(=O)c3ccc4ccccc4c3)ccc2n1C | 96 | 2 | 6 | 100 | i | i | nt | nt | nt
O=C(Nc1cccc(Oc2ccc3c(c2)C(=O)NC3=O)c1)c1cccs1 | 75 | 2 | nt | 98 | i | i | nt | nt | nt
SMILES | MEKK2wt PB1 HTS | MEKK2mut PB1 HTS | Mot1-301 SUMO | MEKK3 PB1 HTS | CHT inh | CHT PAM | MEKK2wt confirm | MEKK2mut-MEK5 | MEKK3 confirm
COC(=O)c1cc(OC)c(OC)cc1NC(=O)Cc1cccs1 | 7.0*[inhibitor] | -46 | 0 | 5.0*[inhibitor] | i | i | 99 | -3 | 98
CCN(CC)C(=O)CC(c1cc(OC)c(OC)c(OC)c1)c1c(OC)cc(OC)c2ccc(=O)oc12 (centres undefined) | 151* | 2 | -4 | 123 | i | i | 101 | -6 | 100
COc1ccc(C(=O)Cc2nnc(C)s2)cc1 | 88 | -4 | 9 | 86 | i | i | nt | nt | nt
O=c1c2nnn(Cc3ccccc3)c2ncn1C/C=C/c1ccccc1 | 105 | 7 | -5 | 109 | i | i | nt | nt | nt
C/C(=N\NC(=O)c1ccc(-c2ccccc2)cc1)c1cccc(N)c1 | 83 | -13 | -9 | 93 | i | i | nt | nt | nt
CN1CCN(C2=Cc3ccc(Cl)cc3Sc3ccc(F)cc32)CC1 | 150* | 27* | 28 | 114 | i | i | 169 | 42 | 109
CN1CCC(=O)N([C@H](CSc2ccccc2)Cc2ccccc2)CC1 | 98 | 7 | -6 | 102 | i | i | nt | nt | nt
CC(C)c1nc2sc3c(=O)n(N)cnc3c2c2c1COC(C)(C)C2 | 104 | 0 | -19 | 145* | i | i | 120 | 31 | 119
O=C1NC2(C=Cc3c(ccc4ccccc34)O2)Oc2ccccc21 (centres undefined) | 2.0*[inhibitor] | -17 | -40 | 2.0*[inhibitor] | i | i | 91 | -2 | 96
Cc1nc2ccccn2c1C(=O)N/N=C/c1ccccc1 | 108 | 2 | -10 | 102 | i | i | nt | nt | nt
CCn1c(=O)n(CC(=O)NCC2CCCO2)c(=O)c2c3c(sc21)COC(C)(C)C3 (centres undefined) | 94 | -1 | -18 | 95 | i | i | nt | nt | nt
CCOC(=O)c1c(CSc2ccccc2)n(C)c2cc(Br)c(OCC(O)CNC(CO)(CO)CO)cc12 (centres undefined) | 95 | -10 | -11 | 69*[inhibitor] | i | i | 162 | 35 | 106
